Screening results (PubChem)
IL1B secr inh: qHTS for Inhibitors of Inflammasome Signaling: IL-1-beta AlphaLISA Primary Screen; THP-1 LPS/ATP IL-1B secretion, AlphaLISA, 16 h; hits give low values; activity change, % at 57.5 µM; hit rate 4.7% among 360,000; in the data active = activity change below about -50%; inconclusive = mostly about -30% to -49%
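THP-1 cells pretreated 1 hr with compounds (up to 57.5 uM final), then stimulated with LPS (250 ng/mL final) plus ATP (1.25 mM final); secreted IL-1B measured by AlphaLISA after 16 hr, decreased signal indicating inhibition.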
HT1080 IDH1KD tx: qHTS for induction of synthetic lethality in tumor cells producing 2HG: qHTS for the HT-1080-IDH1KD cell line. HT-1080 IDH1 knockdown viability, ATP luminescence, 48 h. Potency, µM (titrated, usually from 46.1 µM), for inactives: top-dose activity, negative = toxicity, hits mostly cytotoxic. hit rate 2% among 360,000. AID 686971, 2013;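 note: potency is the fitted concentration of half-maximal effect; 0% = DMSO wells and -100% = cell-free medium wells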
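Viability of IDH1-knockdown HT-1080 fibrosarcoma cells was assessed by CellTiter-Glo after 48 h at 37 °C with titrated compound; concentration-effect curves were classified by fit quality and response size.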
uPA generation: qHTS for Inhibitors of Cell Surface uPA Generation; hit rate 0.31% among 330,000; cell surface uPA generation assay, qHTS; Potency, µM (top dose mostly 38.3 µM), for inactives: top-dose activity change, negative = inhibition, hits mostly inhibitors; active = well fitted inhibition curve with a large enough effect; inconclusive = small, poorly fitted or top-dose-only effect; inactive = no such curve, though single readings can be large or run the other way; tested in mouse RAW 264.7 cells; note: potency is the fitted concentration of half-maximal effect; nearly all actives have a fitted effect of over 55% in size
TDP1 cell noCPT: qHTS for Inhibitors of human tyrosyl-DNA phosphodiesterase 1 (TDP1): qHTS in cells in absence of CPT. DT40 Tdp1-/- hTDP1 cells, no CPT, ATP luminescence, 48 h. Potency, µM (top dose mostly 46.2 µM), inactives show at the highest dose activity change, negative = growth inhibition, actives largely listed as inhibitors. hit rate 15% among 420,000; note: potency is the fitted concentration of half-maximal effect; nearly all actives have a fitted effect of over 55% in size
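No-CPT arm: Tdp1-/-;hTDP1 DT40 cells (400/well) plus compounds, incubated ≥48 hr at 37 °C. Readout CellTiter-Glo luminescence.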
TDP1 cell CPT: qHTS for Inhibitors of human tyrosyl-DNA phosphodiesterase 1 (TDP1): qHTS in cells in presence of CPT; hit rate 12% among 420,000; AID 686979, 2013; chicken DT40 Tdp1-/-;hTDP1 cells + 20 nM CPT, ATP luminescence, 48 h; Potency, µM (highest dose often 46.2 µM), for the others: at the top dose activity change, negative = growth inhibition, most hits filed as inhibitors; note: potency is the fitted concentration of half-maximal effect; nearly all actives have a fitted effect of over 55% in size
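Chicken DT40 Tdp1-/- cells stably complemented with human TDP1 were seeded at 400 cells/well in medium containing 20 nM camptothecin, exposed to pin-transferred compounds, and grown at 37 °C for at least 48 hr. Viability was read as ATP luminescence.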
HT1080NT lethal: qHTS for induction of synthetic lethality in tumor cells producing 2HG: qHTS for the HT-1080-NT fibrosarcoma cell line; HT-1080-NT fibrosarcoma viability, CellTiter-Glo ATP luminescence, 48 h; Potency, µM (series often up to 46.1 µM), for inactives: at the highest dose activity, negative = less viability, actives largely listed as cytotoxic; hit rate 1.6% among 360,000; AID 686970, 2013;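 note: NT is the 2HG producing partner of a matched IDH1 knockdown line; potency is the fitted concentration of half-maximal effect; 0% = DMSO-treated cells and -100% = media-only wells without cells; nearly all actives have a fitted effect of over 55% in size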
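Read-out is CellTiter-Glo luminescence after 10 minutes at room temperature, following 48 hours' compound treatment of HT-1080-NT cells (750 cells/well, RPMI, 5% FBS, 37 degrees C).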
Starred values were filed as active, the others as inactive; u = inconclusive; x = no result given; [ ] = another dose, or the depositor's remark. Shown are actives, neighbours in structure and some others; about 19% of the full set was active somewhere. Unless noted, calls come from the whole dose curve; as a rule, active = well fitted curve in the direction sought with a large enough effect; inconclusive = small, poorly fitted or top-dose-only effect, or another doubt; inactive = no such curve, though single readings can be large; an effect the other way counts as inactive or inconclusive. Unless noted, % is set by controls: 0 for no effect and ±100 for the full control effect.

SMILES	IL1B secr inh	HT1080 IDH1KD tx	uPA generation	TDP1 cell noCPT	TDP1 cell CPT	HT1080NT lethal
CC(Nc1ccc(Cl)cc1)C(=O)NN (configuration not stated)	3	0%	u	10%	-4%	-1%
CCC(C)C(=O)Nc1nc(C)c(-c2csc(Nc3ccc(Cl)cc3)n2)s1 (configuration not stated)	-1	-9%	-10%	9.2µM*	16µM*	-2%
O=C(OCc1cccc(C(F)(F)F)c1)c1ccc[nH]c1=O	-3	8%	3%	0%	8%	15%
Cc1c(F)cccc1NS(=O)(=O)c1ccc2c(c1)c(=O)n(C)c(=O)n2C	-16	u	-2%	15µM*	u	u
O=C(N/N=C/C=C/c1ccccc1)c1ccncc1	2	-16%	1%	21µM*	u	-8%
NS(=O)(=O)c1ccc(NC(=S)NC(=O)c2cccs2)cc1	-17	6%	6%	-25%	1%	8%
NS(=O)(=O)c1ccc(NC(=O)C2CCCN(S(=O)(=O)c3ccc(F)cc3)C2)cc1 (configuration not stated)	16	1%	6%	u	-11%	8%
C[C@@H](C(=O)Nc1ccc2ccccc2c1)[C@@H]1C[C@@]1(C)[C@@H](NC(=O)OCc1ccccc1)c1ccccc1	-18	1%	5%	16µM*	u	5%
N#CC1=C(N)NC(SCc2ccc(Br)cc2)=C(C#N)C12CCCCC2	-10	1%	-9%	u	u	2%
Nc1nc2[nH]cc(CCc3ccc(C(=O)N[C@@H](CCC(=O)O)C(=O)O)cc3)c2c(=O)[nH]1	x	x	x	0.03µM*	0.047µM*	x
O=C(O)C1=CCC(c2ccc(Cl)c(Cl)c2)N(S(=O)(=O)c2ccc(F)cc2)C1c1cccc(F)c1 (configuration not stated)	4	-5%	x	-7%	9%	u
Cc1nc(SCC(=O)NC(C)c2ccccc2)c2oc3ccccc3c2n1 (configuration not stated)	0	11%	-2%	21µM*	16µM*	11%
Cc1cccc(Nc2c(-c3cccs3)nc3nc(C)cc(C)n23)c1	x	x	x	u	26µM*	x
CCOCCCNC(=O)c1cc2sc(Cl)cc2n1CC	-10	u	x	u	u	-22%[9.24 µM]
CN(CC(=O)Nc1ccc(F)cc1)C(=O)CN1C(=O)NC2(CCCC2)C1=O	5	-13%	-2%	u	-2%	-29%
Cc1ccc2nc(N3CCN(c4ccc(F)cc4)CC3)c3nnnn3c2c1	x	x	x	15µM*	7.3µM*	x
CN(CC(=O)Nc1c(Cl)cccc1Cl)C(=O)CNC(=O)c1sc2ccccc2c1Cl	59	0%	-28%	u	u	0%
O=c1onc2cnc3ccccc3n12	x	x	x	13µM*	u	x
COc1ccc(C(=O)N2CCCC(O)C2)cc1OC1CCN(C(C)C)CC1 (configuration not stated)	20	11%	-5%	11%	1%	13%
CC1(c2ccccc2)NC(=O)N(CC(=O)Nc2ccc(N3CCOCC3)cc2)C1=O (configuration not stated)	-4	-1%	15%	13%	u	-7%
O=C(Nc1ccnn1C1CCN(C/C=C/c2ccccc2)CC1)c1cccc(F)c1	-53*	u	10%	0%	u	-14%
O=C(CCc1nc2ccccc2c(=O)[nH]1)OCC(=O)N1CCc2ccccc21	25	-1%	0%	0%	17%	0%
COc1ccc(S(=O)(=O)N2CCC[C@H]2C(=O)N2CCC[C@H]2C(=O)NCc2ccc(F)cc2F)cc1C	18	u	x	18µM*	u	u
CCOC(=O)c1c(NC(=O)CCCOc2ccc(C(C)(C)C)cc2)sc2c1CCC2	x	x	x	4%	-16%	x
O=C1NC(=S)N/C1=C\c1ccc(N2CCOCC2)cc1	-8	5%	-20%	u	16µM*	-1%
SMILES	IL1B secr inh	HT1080 IDH1KD tx	uPA generation	TDP1 cell noCPT	TDP1 cell CPT	HT1080NT lethal
C/C=C(\C)C(=O)NCCN1C2=NC[C@H](Cc3ccccc3)N2C[C@@H]1Cc1ccc(OC)cc1	u	0%	4%	u	u	-7%
CCN(CC)C(=O)/C(=C\c1ccc(Br)cc1)NC(=O)c1ccccc1OC	9	-3%	5%	15µM*	u	2%
CN(C)C1=NCCN1CCCC1CCCCC1	u	-2%	-63%	u	u	-9%
CC(=O)N1N=C(c2ccc(Br)cc2)CC1c1ccc(Br)cc1 (configuration not stated)	30	1%	x	-16%	-16%	-1%
Cc1c(C(=O)NCc2ccccc2)sc(=O)n1Cc1ccccc1F	-28	1%	x	u	u	3%
N#CC(C(=O)OC1CCCCC1)c1nc2ccccc2nc1N1CCOCC1 (configuration not stated)	-19	13%	3%	u	u	14%
Nc1c(C(=O)NCC2CCCO2)c2nc3ccccc3nc2n1/N=C/c1ccncc1 (configuration not stated)	0	7%	1%	1.6µM*	8.2µM*	-2%
O=S(=O)(NCc1cccs1)c1ccc(Br)cc1	-14	5%	6%	1%	-4%	-6%
CCOC(=O)c1ccc(N2CCN(c3ccccc3F)CC2)c(NC(=O)Nc2cccc(OC)c2)c1	-3	-4%	1%	5.8µM*	13µM*	-7%
CC(C(=O)O)n1cc(C#N)c(=O)[nH]c1=O (configuration not stated)	16	22%	-2%	-8%	-15%	20%
Cc1cc(C)n(CC(=O)N/N=C/c2cc(Br)cc([N+](=O)[O-])c2O)n1	34	-11%	u	u	u	-12%
O=C(C1CCN(S(=O)(=O)c2cccc3nonc23)CC1)N1CCN(c2cccc(Cl)c2)CC1	x	x	x	15µM*	26µM*	x
CCOC(=O)C[C@@H]1OC[C@H](CO)N1S(=O)(=O)c1ccc(C)cc1	-12	-5%	x	11%	10%	3%
CCc1ccc(Nc2ncnc3sc4c(c23)CCCC4)cc1	x	x	x	18µM*	21µM*	x
CC(=O)c1ccc(OCCCC(=O)OCC(=O)Nc2ccc3[nH]c(=O)[nH]c3c2)cc1	32	0%	-1%	-19%	1%	7%
COC(=O)CSc1nc(N)c(C#N)c(-c2ccc(O)cc2)c1C#N	-70*	6%	3%	16%	7%	-2%
